Compounds with a hit are over-represented: about 4.7% of the library has one in this group of screens.
EBI2 block: antagonists of human EBI2 receptor; EBI2 beta-arrestin recruitment, luminescence, 7a,25-OHC stimulated; inhibition, % at 5 µM; actives 0.81% (n = 360,000); AID 651636; in the data active means inhibition above about 38%;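 further: enzyme fragment complementation signal reports receptor beta-arrestin coupling in cells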
Target sequence (P32249 whole entry, looked up, the tested form may be a part): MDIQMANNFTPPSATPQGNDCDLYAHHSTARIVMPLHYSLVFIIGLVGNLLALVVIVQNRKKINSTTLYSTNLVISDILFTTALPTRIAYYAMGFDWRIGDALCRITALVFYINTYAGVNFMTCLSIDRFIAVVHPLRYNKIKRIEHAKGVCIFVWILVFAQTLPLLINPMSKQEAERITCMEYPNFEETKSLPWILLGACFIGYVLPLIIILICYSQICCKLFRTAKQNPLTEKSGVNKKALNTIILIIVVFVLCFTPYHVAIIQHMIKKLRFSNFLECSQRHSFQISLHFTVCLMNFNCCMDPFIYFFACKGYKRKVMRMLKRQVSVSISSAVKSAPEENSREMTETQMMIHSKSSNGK
tim23-1 inh: tim23-1 yeast growth inhibition. inhibition, % at 20 µM. actives 1.3% (n = 330,000). S. cerevisiae tim23-1 growth, BacTiter-Glo luminescence, 24 h. AID 463212;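 active means growth inhibition of the mutant yeast at or above 50%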;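 further: temperature-sensitive mutant grown at 25 °C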
PfHsp90 set2: inhibits growth of yeast expressing Plasmodium falciparum Hsp90. S. cerevisiae expressing PfHsp90, BacTiter-Glo ATP, 48 h; yeast lacking PDR1 and PDR3 efflux regulators. inhibition, % at 9.4 µM. AID 504621. actives 0.32% (n = 310,000);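 active means every replicate shows inhibition above about 80%, whatever the replicate mean, limit read from the data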
SKKanGAS inh: inhibitors of SKKanGAS S. pyogenes growth in kanamycin (SK-promoter or general growth effect); actives 1.3% (n = 300,000); BacTiter-Glo, 6 h; inhibition, % at 7.5 µM; AID 1662;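 active means mean replicate score, as percent of positive control median, at least 50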;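 further: strain carries kanamycin resistance gene driven by streptokinase promoter and grows in 40 µg/ml kanamycin; loss of luminescence reflects streptokinase promoter inhibition or plain growth inhibition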
tim10-1 inh: growth inhibitors of tim10-1 mutant yeast; actives 2.2% (n = 330,000); S. cerevisiae tim10-1 ts strain growth, BacTiter-Glo, 24 h; AID 463190; inhibition, % at 20 µM;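 active means inhibition of at least 40%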;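 further: mutant grown at 25 °C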
TIM10 inh: growth inhibitors of TIM10 yeast strain | actives 1.4% (n = 330,000) | S. cerevisiae TIM10 strain growth, BacTiter-Glo luminescence, 24 h | inhibition, % at 10 µM | AID 463195;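 active means inhibition of 40% or more at the single tested concentration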;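 further: wild-type TIM10 isogenic control strain grown at permissive 25 °C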
tim10-1 confirm: confirmation of tim10-1 mutant yeast growth inhibitors. S. cerevisiae tim10-1 ts strain growth, BacTiter-Glo, 24 h. inhibition, % at 20 µM. shares compounds with tim10-1 inh. actives 56% (n = 7,400);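 active means inhibition of yeast growth at or above a set limit in either of two repeat tests at 20 µM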;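 further: tim10-1 mutant grown at permissive 25 °C to find synthetic lethal compounds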
tim10 confirm: confirmation of TIM10 yeast growth inhibitors | actives 63% (n = 4,600) | inhibition, % at 10 µM | S. cerevisiae tim10 strain growth, BacTiter-Glo luminescence, 24 h | shares compounds with TIM10 inh;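 active means inhibition of yeast growth at or above a set limit in either of two replicates at 10 µM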; further: this counterscreen used the strain with wild-type TIM10
tim23-1 conf: confirmation of tim23-1 mutant yeast growth inhibitors; actives 83% (n = 4,400); shares compounds with tim23-1 inh; AID 463218; inhibition, % at 20 µM; S. cerevisiae tim23-1 growth, BacTiter-Glo luminescence, 24 h;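 active means inhibition above about 39% in either of two replicate wells at 20 µM, limit read from the data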;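 further: temperature-sensitive tim23-1 mutant grown at 25 °C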
Numbers stand for hits; – = inactive; · = not tested or not shown.

SMILES	EBI2 block	tim23-1 inh	PfHsp90 set2	SKKanGAS inh	tim10-1 inh	TIM10 inh	tim10-1 confirm	tim10 confirm	tim23-1 conf
CCOc1ccccc1N(C(=O)CNC(=O)c1ccco1)C(C(=O)NC(C)(C)C)c1ccncc1 (configuration not stated)	–	–	–	–	–	–	·	·	·
CC(C)NC(=O)c1ccc(OC2CSC2)cc1	–	–	–	–	–	–	·	·	·
CC(C)(C)c1ccc(S(=O)(=O)N2CCN(CCC#N)CC2)cc1	–	51	·	–	50	–	–	·	–
O=C(c1ccccn1)c1conc1C(=O)c1ccc(Br)cc1	–	78	–	–	69	72	73	63	87
Cc1cc(O)c(C(=O)/C=C/c2ccc(Cl)cc2)c(=O)o1	–	53.3	–	–	47.2	–	39.6	·	51.6
COc1ccc(C(=O)Oc2c(CN3CCOCC3)cc(Cl)c3cccnc23)cc1	–	54	–	–	41	–	33	·	46
COc1ccccc1-c1noc(CCC(=O)Nc2cccnc2)n1	–	·	·	·	·	·	·	·	·
O=C1C(C2=C(O)c3ccccc3C2=O)=Nc2ccccc21	–	62	–	–	51	56	–	54	73
C=CCn1c(O)c(/C=C2\C=NN=C2c2ccccc2)sc1=S	–	51	–	–	43	–	35	·	51
COc1cccc(-c2cc3nc4c(c(N5CCC6(CC5)OCCO6)n3n2)CCC4)c1	–	–	–	–	–	–	·	·	·
COc1ccc(-c2cccc(C3CC=CC4C3C(=O)N(Cc3ccccc3)C4c3ccc(OC)c(Cl)c3)c2)cc1 (configuration not stated)	–	58.2	–	–	49.2	67.0	36.8	–	61.7
O=C1CS(=O)(=O)N(Cc2cccc(F)c2)c2ccc(Br)cc21	–	66	–	·	48	–	48	·	–
CCOC(=O)c1oc2ccc(CNCCO)c(Cl)c2c1C	–	–	–	–	–	–	·	·	·
Cc1c(Cl)cccc1N=Cc1ccc([N+](=O)[O-])s1	–	65	112	–	67	83	61	65	76
CC1(C)C(CSc2nc3ccccc3[nH]2)C1(Cl)Cl (configuration not stated)	–	57	–	–	45	–	–	·	60
CCN(CC)CC(=O)Nc1ccc([N+](=O)[O-])cc1	–	–	–	–	–	–	·	·	·
O=S(=O)(c1ccc(F)cc1)N1CCC(n2cnc3ccccc32)CC1	–	–	–	–	–	–	·	·	·
CCN(CC)C(=N)/C(C#N)=N/Nc1ccc(C)cc1	–	–	–	–	–	–	·	·	·
CN(C)c1ccc(C(=O)NNC(=O)c2ccc(Cl)cc2)cc1	–	–	–	–	–	–	·	·	·
Cc1ccc(Cl)cc1N1CCN(Cc2nc3c(c(=O)[nH]c(=O)n3C)n2CCc2ccccc2)CC1	–	–	–	–	–	–	·	·	·
CN(C)NC(=S)Nc1cccc(C(F)(F)F)c1	–	–	–	–	–	–	·	·	·
CC1(C)CC(=O)C2=C(C1)NC1=C(C(=O)c3ccccc31)C2c1ccc(Cl)cc1 (configuration not stated)	–	52	–	–	50	40	36	–	46
CCC(/C=C1\Sc2ccc(OC)cc2N1CCO)=C\c1sc2ccc(OC)cc2[n+]1CCO	–	64	–	·	62	49	49	–	53
COc1ccccc1NC(=S)NC1CCC(CC2CCC(NC(=S)Nc3ccccc3OC)CC2)CC1 (configuration not stated)	–	–	–	–	–	–	·	·	·
COC(=O)N/N=C/c1ccc([N+](=O)[O-])s1	–	83	–	–	42	–	33	·	88
SMILES	EBI2 block	tim23-1 inh	PfHsp90 set2	SKKanGAS inh	tim10-1 inh	TIM10 inh	tim10-1 confirm	tim10 confirm	tim23-1 conf
Cc1ccc(C(=O)NCCN2CCC(n3c(=O)[nH]c4ccccc43)CC2)cc1C	–	·	·	·	·	·	·	·	·
Cc1cc(C)nc(S/C=C/C(=O)c2ccccc2F)n1	–	63.8	–	–	43.4	53.4	–	53.2	63.2
OCCn1nc(-c2ccccc2)cc1-c1ccccc1	–	–	–	–	–	–	·	·	·
S=c1[nH]nc(-c2ccco2)n1/N=C/C(Cl)=C/c1ccccc1	–	–	–	–	–	–	·	·	·
CC(C)(C)C(=O)Nc1ccc(-c2nc3ccccc3c(=O)o2)cc1	–	–	–	·	–	–	·	·	·
Cc1ccc(C=C2C(Cl)=C(Cl)C(Cl)=C2Cl)cc1	·	74.3	·	77.6	64.3	64.2	78.0	78.2	53.0
Cc1noc(/C=C/N(C)C)c1S(=O)(=O)N1CCCC(C(=O)Nc2ccc(F)cc2F)C1 (configuration not stated)	–	–	–	–	–	–	·	·	·
OC(Cc1ccccc1Br)c1ncc(-c2cccc(C(F)(F)F)c2)[nH]1 (configuration not stated)	–	·	·	·	·	·	·	·	·
COc1ccccc1NC(=O)c1ccc([N+](=O)[O-])o1	·	78.6	·	–	66.3	47.2	56.2	45.8	72.3
CC1=NN(c2ccccc2)C(=O)/C1=C\c1ccc(Br)s1	–	56.7	–	–	42.0	–	39.2	·	66.7
Cc1cc(C(=O)O)c2ccccc2n1	–	–	–	–	–	–	·	·	·
CCCCCC/C(=N/O)c1ccccn1	–	60	–	94	42	57	–	–	52
CCc1nc2ccc(C(=O)NC3CCN(Cc4ccccc4)CC3)cn2c1N(C)Cc1cc2ccccc2s1	–	·	·	·	·	·	·	·	·
CCNC(=O)N(C)C[C@H]1N[C@@](CC)(C(=O)OC)[C@H]2C(=O)N(C)C(=O)[C@@H]12	–	–	–	·	–	–	·	·	·
O=C(CCSc1nnc(-c2ccncc2)o1)Nc1cccc(Cl)c1	–	–	·	–	–	–	·	·	·
O=C(O)c1ccc(S(=O)(=O)/N=C2\C=C(Nc3ccccc3F)C(=O)c3ccccc32)cc1	–	81	–	88	79	74	84	74	89
O=C1N=c2ccccc2=C1c1c(O)n(-c2cccc(F)c2)[nH]c1=O	–	·	–	–	·	·	·	·	·
OC[C@@H]1CN(Cc2cccc(C(F)(F)F)c2)C[C@H](n2cnc3c(NCc4ccc(F)cc4)ncnc32)O1	–	·	·	·	·	·	·	·	·
Cc1ccccc1NS(=O)(=O)c1cccc(-c2nnc(-c3ccccc3)o2)c1	–	–	–	–	–	–	·	·	·
COc1ccc2c(c1)CC/C(=C/c1ccccn1)C2=O	–	58.3	–	–	55.2	56.5	53.7	59.5	52.1
O=C(c1ccccc1)c1ccc2cc(O)ccc2c1	–	59	–	–	48	–	35	·	53
Cc1nn(-c2ccccc2)c(Cl)c1/C=C(\C#N)C(=O)NC(C)C	–	73	–	–	56	53	72	56	60

Screening data (PubChem)
